# rCAG binder = molecules binding r(CAG) RNA repeats | inhibition, % at 3 µM | r(CAG) RNA repeat, TO-PRO-1 dye displacement fluorescence | hit rate 1.3% among 370,000;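 active means inhibition above the plate cutoff, the mean of all test compounds on that plate plus 3 SD, cut at about 35% in these data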;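 further: 0% = DMSO alone and 100% = 100 µM mitoxantrone as full dye displacement; higher means more dye released from RNA so lower well fluorescence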
# NR3A LBD binder = modulators (binders) of human NR3A ligand-binding domain | AID 1259313 | NR3A LBD differential scanning fluorimetry, Tm shift; 0% = protein alone, 100% = glycine-bound protein | hit rate 2.5% among 340,000 | Tm shift relative to glycine control, % at 25 µM;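 active means melting temperature shift of at least 10% of the positive control shift, at one fixed dose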
# MPTP block = permeability transition pore inhibition | isolated mouse mitochondria, Ca2+ swelling absorbance, 30 min | inhibition, % at 10 µM | hit rate 1.4% among 360,000;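 active means inhibition of 50% or more, scaled per plate between neutral and stimulator controls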;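 further: 0% = DMSO wells given calcium and 100% = 1 mM EGTA wells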
# Myeloid diff 2 = compounds promoting myeloid differentiation | ER-HoxA9 myeloid progenitors, lysozyme-GFP differentiation, flow cytometry | calls only at 10 µM | hit rate 1% among 360,000 | AID 624256;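 active means normalized GFP-positive differentiation at or above the plate's own cutoff, the solvent-only control mean plus 3 SD; inconclusive means no clear call, values can overlap the other calls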;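 further: cells exposed to compound for four days before flow analysis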
# FAS TE block = FAS thioesterase (human) inhibition | P49327 | hit rate 0.67% among 360,000 | recombinant FAS-TE, OMFH fluorogenic substrate, fluorescence endpoint | AID 602261 | inhibition, % at 15 µM;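 active means compounds whose normalised, plate-corrected inhibition of enzyme fluorescence in the single-dose primary screen is 50% or more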;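 further: 0% = DMSO with enzyme and 100% = substrate without enzyme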
# FAS-TE inh conf = confirmation of human fatty acid synthase thioesterase inhibitors. shares compounds with FAS TE block. recombinant FAS-TE, OMFH fluorogenic substrate, fluorescence. inhibition, % at 15 µM. hit rate 45% among 2,300;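 active means compounds inhibiting the enzyme by at least 50% at 15 µM in any one of the replicates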;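 further: 0% = enzyme with DMSO only and 100% = wells lacking enzyme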
# Active calls of the source: *; i = inactive; u = inconclusive; x = no result shown. Most compounds without a hit are left out; they make up all but 5.7% or so of the library.
SMILES,rCAG binder,NR3A LBD binder,MPTP block,Myeloid diff 2,FAS TE block,FAS-TE inh conf
CCOC(=O)C1CCN(C(=O)c2cc3cc4ccc(C)cc4nc3o2)CC1,-6,-1,1,i,55*,62*
COc1ccc(C(=O)N/C(=C\c2cn(S(=O)(=O)N(C)C)c3ccccc23)C(=O)N2CCCC2)cc1,3,x,0,i,80*,90*
O=c1nc2ccc(Cl)cn2c2ccc(S(=O)(=O)N3CCOCC3)cc12,12,-1,-2,i,1,x
COc1ccc(Cl)cc1-c1cc(C(=O)NCc2cccc(Cl)c2)[nH]n1,3,x,0,i,51*,51*
O=C(N/C(=C/c1ccc(Cl)cc1)c1nc2ccccc2[nH]1)c1ccco1,1,0,0,i,1,x
Cc1ccc(S(=O)(=O)N(C)C[C@@H]2OCc3ccccc3-c3c(n(C)c4ccccc34)C(=O)N([C@H](C)CO)C[C@@H]2C)cc1,14,x,-2,i,29,x
Cc1ccc(C(C)C)cc1OCCn1cncn1,-2,3,0,i,-4,x
C[C@]12C(=O)N(c3cccc(Cl)c3)C(=O)N1[C@@H]1c3ccccc3OC[C@@H]1[C@H]2c1ccccc1,1,-2,0,i,58*,35
O=C(CCCN1C(=O)/C(=C/c2ccccc2Cl)SC1=S)Nc1ccccn1,4,1,0,i,34,x
CCOC1=C2[C@H](c3ccccc3Cl)N(S(=O)(=O)c3ccc(C)cc3)C[C@H]2C(C#N)(C#N)C(C#N)(C#N)C1,23,x,-7,i,76*,14
COc1cccc(OCC(O)CN2CCN(C)CC2)c1 (stereo not drawn),1,-1,0,i,-5,x
Cc1cc2oc(=O)cc(CN3CCN(S(=O)(=O)/C=C/c4ccccc4)CC3)c2cc1C,4,-3,2,i,54*,12
COc1ccc([C@@H]2[C@@H]3C(=O)N(C(C)(C)C)C(=O)[C@@H]3[C@]3(Cc4ccc(Cl)cc4)C(=O)N(c4cccc(F)c4)C(=O)N23)cc1,4,-4,1,i,72*,31
COc1ccc(CC(=O)N(C)Cc2ccc(C(C)(C)C)cc2)cc1S(=O)(=O)N1CCOCC1,-6,11*,0,i,80*,82*
CCOC(=O)C(C(=O)NCc1ccc(C)cc1)c1ncc(C(F)(F)F)cc1Cl (stereo not drawn),-8,-2,-3,i,39,x
O=C(Nc1nc(-c2ccc(S(=O)(=O)N3CCCC3)cc2)cs1)c1ccco1,8,-3,0,i,70*,65*
COC(=O)CNc1nc(Cl)nc(NC2CCCCC2)n1,-5,-3,-2,i,-1,x
Cc1ccc(C2CC(c3ccc(Br)cc3)=NN2C(=O)CSC2=NN3CCCC(=O)N=C3S2)cc1 (stereo not drawn),3,-2,-1,i,54*,10
CCCCCn1nnnc1C1(C)CSCC(=O)N1Cc1ccco1 (stereo not drawn),-1,x,x,x,x,x
Cc1ccc(C(=O)c2cnc3cc4c(cc3c2S(=O)(=O)c2ccccc2)OCCO4)cc1,16,-1,1,i,72*,21
NC(=O)[C@H]1CC2(CC(c3cccc(NC(=O)COc4ccc(Cl)cc4)c3)=NO2)CN1C(=O)CC(c1ccccc1)c1ccccc1 (stereo partly drawn),14,-16,1,i,64*,29
COC(=O)[C@]12C[C@H](CC(=O)N3CCN(C(=O)C4CC4)CC3)C(=O)N(Cc3cccc4ccccc34)C1=C[C@H](COCc1ccccc1)O[C@@H]2C,7,x,x,x,x,x
C[C@H]1CN([C@@H](C)CO)C(=O)c2cccc(NC(=O)Nc3ccc(C(F)(F)F)cc3)c2O[C@@H]1CN(C)S(=O)(=O)c1ccc(Cl)cc1,6,23*,1,i,58*,-1
Cc1cn(S(=O)(=O)c2ccc(Br)cc2)cn1,0,0,-1,i,-8,x
O=C(N/N=C/c1ccc[nH]1)c1sc2ccccc2c1Cl,7,3,30,i,4,x
SMILES,rCAG binder,NR3A LBD binder,MPTP block,Myeloid diff 2,FAS TE block,FAS-TE inh conf
Cc1c(OCc2nn[nH]n2)ccc2c(-c3ccccc3)cc(=O)oc12,24,2,2,i,76*,86*
COC(=O)c1sccc1NC(=S)N1C(C)CCCC1C (stereo not drawn),8,1,1,i,9,x
C[C@@H]1CCCN1c1cccc2c1S(=O)(=O)N1CC[C@@H](C1)O2,3,x,x,x,x,x
Cc1ccc(C(C(=O)NC2CCCCC2)N(C(=O)CCCC(=O)Nc2ccccn2)c2ccc3c(c2)OCCO3)cc1 (stereo not drawn),-6,0,2,i,52*,45
COc1ccc(/C=N/NC(=O)c2nnn(-c3nonc3N)c2-c2cccs2)cc1OC,7,9,1,i,3,x
Cc1ccc(N2C(=O)N3[C@H]4c5ccccc5OC[C@@H]4[C@@H](c4ccccc4)[C@@]3(C)C2=O)cc1,x,-1,2,i,55*,30
COc1ccc([N+](=O)[O-])cc1NC(=O)C(C)OC(=O)/C=C/c1ccco1 (stereo not drawn),5,1,0,i,62*,59*
O=C(CCN1C(=O)/C(=C/c2ccccc2Cl)SC1=S)Nc1ccccn1,7,-2,0,i,65*,59*
COC(=O)[C@@]12C[C@@H](CC(=O)NCCC(C)C)C(=O)N(Cc3cccc4ccccc34)C1=CCC(C)(C)C2,2,x,-3,i,x,x
CCOc1ccc(C(=O)Nc2ccc(N3CCN(C(=O)c4ccco4)CC3)cc2)cc1Br,3,-6,0,i,-1,x
O=C(Cc1c[nH]c2ccccc12)Nc1ccc(Nc2cccnc2)c(Br)c1,11,x,x,x,x,x
CC(=O)c1cccc(-c2ccnc3c2CC(C(=O)Nc2ccc(C(C)C)cc2)O3)c1 (stereo not drawn),2,x,2,i,55*,59*
CCN(CC)c1ccc(Nc2nc(N3CCOCC3)c3ccccc3n2)cc1,3,-4,29,i,5,x
O=C1CCC(NC(=O)Cc2ccccc2)C(=O)N1 (stereo not drawn),1,x,x,x,x,x
Cc1ccc(NC(=O)c2cncc(Br)c2)c(O)c1,1,-1,-2,i,-1,x
